Structures are written as SMILES. Out of some 310,000 compounds screened, about 1,500 (0.48%) were called active. The sample as a whole holds a higher share of actives than the screen did. A number with no mark means an inactive call.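 The calls were made as follows: active = binding more than 3 SD below its plate's average and above zero; inconclusive = below that plate limit but binding exactly zero; inactive = the rest.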

The target of this assay is Desmoglein-3 (Homo sapiens) (UniProt P32926). Nature of the assay: blockers of anti-DSG3 scFv binding – biochemical, bead-based, flow cytometry, scFv-GFP, primary screen (AID 588358).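 Also: hits lower antibody fragment binding to DSG3.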 Conditions: DSG3-coupled beads, at 10 µM, hits give low values. (In flow cytometry, cells or beads pass a laser one at a time.)
Sequence of Desmoglein-3 (Homo sapiens) (P32926 whole entry, looked up, the tested form may be a part): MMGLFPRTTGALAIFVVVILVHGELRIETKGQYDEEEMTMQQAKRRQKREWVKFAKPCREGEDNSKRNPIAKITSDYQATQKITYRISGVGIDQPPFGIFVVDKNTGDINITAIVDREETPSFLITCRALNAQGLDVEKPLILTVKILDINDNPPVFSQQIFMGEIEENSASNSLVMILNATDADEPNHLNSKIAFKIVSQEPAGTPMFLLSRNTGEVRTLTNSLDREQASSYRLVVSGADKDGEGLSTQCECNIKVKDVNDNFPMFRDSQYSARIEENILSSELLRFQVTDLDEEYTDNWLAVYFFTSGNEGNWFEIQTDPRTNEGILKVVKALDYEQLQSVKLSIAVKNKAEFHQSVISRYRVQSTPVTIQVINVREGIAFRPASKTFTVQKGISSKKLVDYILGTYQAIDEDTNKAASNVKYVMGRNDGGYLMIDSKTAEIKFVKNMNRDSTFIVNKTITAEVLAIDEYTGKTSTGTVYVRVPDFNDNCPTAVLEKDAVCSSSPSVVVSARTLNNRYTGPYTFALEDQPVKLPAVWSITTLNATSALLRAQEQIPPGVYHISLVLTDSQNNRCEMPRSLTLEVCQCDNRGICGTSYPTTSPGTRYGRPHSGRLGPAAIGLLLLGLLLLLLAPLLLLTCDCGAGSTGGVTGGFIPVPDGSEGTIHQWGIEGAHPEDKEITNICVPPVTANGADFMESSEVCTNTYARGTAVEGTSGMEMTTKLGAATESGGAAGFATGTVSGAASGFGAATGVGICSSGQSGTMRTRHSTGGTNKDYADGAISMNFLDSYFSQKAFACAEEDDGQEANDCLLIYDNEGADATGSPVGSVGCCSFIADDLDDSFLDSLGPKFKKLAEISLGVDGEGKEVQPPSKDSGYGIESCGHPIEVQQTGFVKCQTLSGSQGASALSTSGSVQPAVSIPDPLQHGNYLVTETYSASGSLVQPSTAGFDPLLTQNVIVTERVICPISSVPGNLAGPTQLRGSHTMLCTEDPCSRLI
Consider `Cn1c(=O)[nH]c(=O)c2c1[nH]c(=S)n2Cc1ccccc1`, for which the binding (percent of control) is 99.1%.

For `CC(=O)c1c(C)n(-c2ccc(N(C)C)cc2)c2ccc(OCC(N)=O)cc12`, the binding (percent of control) was 96.5%. Under `COc1ccc(-c2cc(C(=O)NCCCn3ccnc3)no2)cc1` stands 104%. For `O=C(CSc1ncn[nH]1)Nc1nc2c(F)c(F)c(F)cc2s1` the value was 94%. Consider `COc1ccc(-c2nc(CS(=O)CC(=O)NCc3ccccc3)c(C)o2)cc1OC` (stereo not drawn), for which the binding (percent of control) was 97.4%.

Regarding `Cc1ccc(S(=O)(=O)N2C[C@@H](C)[C@]3(C2)[C@H](O)[C@H](OC(=O)NCc2ccccc2)C[C@H]2C(=O)N(c4ccccc4)C(=O)[C@H]23)cc1`, the binding (percent of control) was 111%. Under `CCC(O)C1CCN(Cc2cn(-c3ccc(OC)cc3)nc2-c2cccc(F)c2)CC1` (stereo not drawn) stands 110%; under `CN(c1ccccc1)S(=O)(=O)c1ccc(C(=O)NCc2cccnc2)cc1`, 97.8%; under `O=S(=O)(c1ccc(Br)cc1)c1nc(-c2ccccc2)oc1NCc1cccnc1`, 78.8%.

With `COc1ccc(OC)c(C(=O)NC2CCCc3c2cnn3-c2cc(C)cc(C)c2)c1` (stereo not drawn), the binding (percent of control) is 96.8%. For `O=C(Cc1cccs1)Nc1nnc(C2CC2)s1`, the binding (percent of control) is 125%.

As for `CC(=O)Nc1c(-c2ccc(C)cc2)nc2ccc(Cl)cn12`, the binding (percent of control) was 98.5%. For `COc1cccc(/C=N/NC(=O)C(=O)N2CCCC2)c1` the value was 102%; for `COc1ccc(-c2noc(COc3ccc(Cl)c(C)c3)n2)cc1`, 66.6% (active). For `C=CCn1nc(C(=O)OCC)cc1-c1sc(NC(=O)c2ccccc2)nc1C` the value was 102%. For `CCOC(=O)C1CCN(C(=O)c2ccc3c(=O)n4nc(Nc5ccccc5CC)sc4nc3c2)CC1` the value was 104%.

Regarding `Cc1cccc(C(=O)Nc2nnc(S(=O)(=O)N3CCCCCC3)s2)c1`, the binding (percent of control) is 29.9% (active). On to `O=C(O)c1cc2ccccc2c(=O)s1`, for which the binding (percent of control) is 53.2% (active). Under `Cc1cc(C)cc(NC(=O)COc2coc(CN3CCN(c4ccccc4)CC3)cc2=O)c1` stands 104%; under `C=CCn1c(C)cc(C2=NNC(=NCC)SC2)c1C`, 80.2%. Under `Cc1ccc(NS(=O)(=O)c2ccc(-c3ccc(=O)[nH]n3)o2)c(C)c1` stands 102%; under `O=[N+]([O-])c1ccc(C(S(=O)(=O)Cc2ccccc2)S(=O)(=O)Cc2ccccc2)cc1`, 100%. For `O=c1c2[nH]c3ccc(Cl)cc3c2ncn1Cc1ccccn1` the value was 51% (active); for `Cc1cc2cc3n(c2nn1)N=C(Cl)CC3`, 104%. Take `Cc1cc(-c2ccc(S(=O)(=O)N3CCc4ccccc4C3)s2)on1`: the binding (percent of control) is 80.5% (active).

Consider `Cc1ccc2nc(SCC(=O)NC3CCCC3)[nH]c2c1`, for which the binding (percent of control) is 81.4%.

As to `Cc1ccc(NC(=O)c2cc3ccccc3o2)cc1`, the binding (percent of control) is 110%.

Take `C=CC1=C(C(=O)O)N2C(=O)[C@@H](NC(=O)/C(=N\OCC(=O)O)c3csc(N)n3)[C@H]2SC1`: the binding (percent of control) is 71% (active).

Turning to `COc1cccc(C(=O)Nc2nnc(S(=O)(=O)N3CCCCC3)s2)c1`, the binding (percent of control) is 99.3%. On to `COc1cccc(/C=N\Nc2nncc(-c3ccccc3)n2)c1`, for which the binding (percent of control) is 90.1% (active). Take `Cc1ccc(NC(=O)c2sc3nc(N)c(C#N)cc3c2N)cc1`: the binding (percent of control) is 99.5%. For `COc1cc(/C=C/C(=O)N2CCc3ccccc3C2)cc(OC)c1OC`, the binding (percent of control) was 68.1% (active). Regarding `CCCCOC(=O)NCN1C(=O)C2C3C=CC(C3)C2C1=O` (stereo not drawn), the binding (percent of control) was 110%. Under `O=C1Nc2ccc(Br)cc2/C1=N/N=C/C1=C(N2CCOCC2)C(=C\c2ccccc2)/CC1` stands 38.1% (active); under `CCOc1ccccc1Nc1ccc2nonc2c1[N+](=O)[O-]`, 96.1%. For `CN(CC(=O)Nc1ccc(N2CCOCC2)cc1)CC(=O)Nc1ccccc1[N+](=O)[O-]` the value was 116%; for `COc1ccc([C@H]2N[C@]3(CCCN(CC4CCCCC4)C3=O)[C@H]3C(=O)N(C)C(=O)[C@@H]23)cc1`, 106%; for `COC(=O)c1ccc(/C=N/NC(=O)C(=O)N2CCCCCC2)cc1`, 102%.

Turning to `OCC1OC(n2cnc3c(N4CCCC4)ncnc32)C(O)C1O` (stereo not drawn), the binding (percent of control) was 102%. For the compound `CCOC(=O)c1cc(-c2sc(NC(=O)c3ccccc3)nc2C)n(CCO)n1`, the binding (percent of control) is 96.7%. For `COCOCCn1cc(CN2CCS(=O)(=O)N(Cc3ccc(-c4ccc(OC)cc4)cc3)C(CC(C)C)C2=O)nn1` (stereo not drawn) the value was 103%; for `O=C(c1cc(-c2ccc(Cl)cc2)on1)N1CCN(c2ccccc2)CC1`, 24.2% (active); for `O=S(=O)(c1cccc(C(F)(F)F)c1)N1c2ccccc2-n2cccc2C1c1cccnc1` (stereo not drawn), 99.9%. On to `COc1cccc(NC(=O)Nc2ccc(F)cc2)c1`, for which the binding (percent of control) was 99.8%. For `Fc1ccccc1/C=N/n1c(-c2cccnc2)n[nH]c1=S` the value was 104%; for `O=S1(=O)CCN(C2CCCCCCCCCCC2)CC1`, 96.7%; for `CCOC(=O)c1cccc(NS(=O)(=O)c2c(C(=O)N3CCCCCC3)c(C)n(C)c2C)c1`, 99.4%. Turning to `C=CCNC(=O)c1cc(-c2ccccc2O)on1`, the binding (percent of control) was 79.7% (active).

With `O=C(Cc1ccc([N+](=O)[O-])cc1)NCCS(=O)(=O)N1CCN(c2ccccc2)CC1`, the binding (percent of control) was 97.2%.

For `O=C(C1=C(O)C(=O)N(Cc2ccccc2)C1c1ccco1)c1ccco1` (stereo not drawn), the binding (percent of control) was 108%. Under `CCN(CC)C(=O)C1=C(C)N(Cc2ccccc2)C(=O)C(CC(=O)NC(c2ccccc2)c2ccccc2)C1` (stereo not drawn) stands 107%. With `Cc1ccc(NC(=O)N2CCSc3ccccc32)cc1`, the binding (percent of control) is 63% (active). For `COc1ccc(C=C2CCC3C(CCCC34OCCO4)C2=O)cc1` (stereo not drawn) the value was 104%; for `COc1cc(OC)cc(C(=O)NCCSCc2ccc(Cl)cc2)c1`, 76.3% (active).

`c1ccc(CNCc2ccc(CNCc3ccccc3)cc2)cc1`: the binding (percent of control) was 102%. In the case of `CCOC(=O)C(C(=O)c1ccccc1)C(c1ccccc1)c1nccc2ccccc12` (stereo not drawn), the binding (percent of control) was 108%.

On to `O=C(CCCN1C(=O)C(c2ccccc2)Oc2cccnc21)Nc1ccccc1Br` (stereo not drawn), for which the binding (percent of control) is 105%.

`O=C(Nc1ccc(F)c(Cl)c1)C1CCN(S(=O)(=O)c2cccnc2)CC1`: the binding (percent of control) was 109%. On to `Cc1cc(Cl)ccc1C(=O)C1CCCN(C(=O)c2ccc3c(c2)OCO3)C1` (stereo not drawn), for which the binding (percent of control) was 103%.

In the case of `O=C(Nc1cccc(-n2cnnn2)c1)c1cccnc1`, the binding (percent of control) was 104%.

In the case of `CNS(=O)(=O)c1ccc(NC(=O)Nc2ccc3c(c2)OCO3)cc1`, the binding (percent of control) was 66.6% (active). Under `COc1ccc(S(=O)(=O)N(C)C)cc1NC(=O)COC(=O)c1n[nH]c2ccccc12` stands 98.8%; under `CN(CCOc1ccccc1)C(=O)c1cc(-c2ccco2)nc2ccccc12`, 105%. Take `CCN(CC)C(=O)C1=C(C)N(Cc2ccc(OC)cc2)C(=O)C(CC(=O)NCCCCc2ccccc2)C1` (stereo not drawn): the binding (percent of control) is 109%. For `Cc1ccc(-c2ccc(C3=CC(=O)CC(C)(C)C3=O)cc2)cc1` the value was 97.6%; for `Cc1ccc(NC(=O)COc2coc(CN3CCc4ccccc4C3)cc2=O)cc1Cl`, 85.8% (active). Consider `COc1ccc(CCNC(=O)/C(C#N)=C2\N=C(NC(=O)c3cccs3)c3ccccc32)cc1`, for which the binding (percent of control) is 81.2% (active). Under `CSc1ncc(Cl)c(C(=O)Nc2cc(C)ccc2C)n1` stands 95%; under `CN(C)c1ccc(CSc2ccccc2)cc1`, -6.16% (active). Under `Cc1ccc(-c2nc3ccc(Cl)cn3c2Cc2ccccc2)cc1` stands 111%. Under `CC(C)CCOc1ccc(C(=O)Nc2cc(S(=O)(=O)N3CCOCC3)ccc2N2CCOCC2)cc1` stands 102%. Turning to `COc1ccc(-c2noc(CNC(=O)C(C)Oc3ccccc3)n2)cc1` (stereo not drawn), the binding (percent of control) was 109%.

Regarding `O=C(c1cc(-c2ccc(O)cc2)on1)N1CCOCC1`, the binding (percent of control) is 104%. Under `COc1ccc(N(CC(=O)NCCSCc2cccc(Cl)c2)S(C)(=O)=O)cc1` stands 104%; under `O=C(CN1C(=O)c2ccc([N+](=O)[O-])cc2C1=O)Nc1nnc(C2CC2)s1`, 66.2% (active); under `COc1ccccc1C(=O)NC(=S)Nc1ccc(N2CCOCC2)cc1`, 101%. For `C[C@H]1Cn2cnc(C(=O)N[C@@H](Cc3c[nH]c4ccccc34)C(=O)OC(C)(C)C)c2C(=O)N1` the value was 98.2%; for `CN(C)C(CNC(=O)c1cccc(S(=O)(=O)N2CCc3ccccc3C2)c1)c1ccccc1` (stereo not drawn), 97.5%.

Regarding `O=C(NCc1nnnn1-c1ccc(Cl)cc1)c1ccc([N+](=O)[O-])o1`, the binding (percent of control) is 98.8%.

On to `S=c1[nH]nc(-c2cc(-c3ccccc3)n[nH]2)n1/N=C/c1c2ccccc2cc2ccccc12`, for which the binding (percent of control) is 82.6% (active). Under `CC(=O)Nc1ccc(C=Cc2ccc([N+](=O)[O-])cc2)cc1` stands 101%; under `O=S1(=O)CCN(Cc2ccccc2)CC1`, 96.1%; under `CCOC(=O)c1cc2cc3ccccc3cc2oc1=O`, 105%. For `Cc1ccc(Cc2c(-c3ccc(C)cc3)nc3c4ccccc4ccn23)cc1` the value was 109%; for `CC1(C2CC2)NC(=O)N(CC(=O)N2CCN(c3ccccc3F)CC2)C1=O` (stereo not drawn), 101%. For `NC(=O)c1c(NC(=O)c2ccccc2)sc2c1CCCC2` the value was 63.6% (active); for `CCN1CCN(CCNC(=O)c2ccc3c(c2)NC(=O)/C(=C\c2cccc(Cl)c2)S3)CC1`, 106%; for `Cc1ccc(Cc2c(-c3ccccc3)nc3ccc(Cl)cn23)cc1`, 105%. For the compound `Cc1nc(-c2ccc(Cl)cc2)sc1C(=O)NN`, the binding (percent of control) was 110%. With `O=C(OCc1cn([C@H]2C[C@H](c3ccccc3)N(C(=O)c3cccs3)C[C@@H]2O)nn1)c1ccccc1`, the binding (percent of control) is 106%. With `CC(CNS(=O)(=O)c1ccc(Br)cc1)CN(C)C` (stereo not drawn), the binding (percent of control) is 102%.

Take `Cc1cnc(NC(=O)CSc2nnc(C)s2)s1`: the binding (percent of control) was 101%. For the compound `CCOc1cc(N2CCOCC2)c(OCC)cc1NC(=O)COc1cccc(Cl)c1`, the binding (percent of control) was 96.8%.

As for `COc1ccc(CCNC(=O)CN(c2ccccc2)S(=O)(=O)c2ccccc2)cc1`, the binding (percent of control) is 97.8%.

Regarding `COc1ccc(/C=C/C(=O)N2CCCC2)cc1OC`, the binding (percent of control) was 105%. For the compound `C/C(=N\NC(=S)Nc1ccc(C)cc1)c1cc2ccccc2o1`, the binding (percent of control) was 83.6% (active). For `CC(C)CCC(=O)Nc1cc(S(=O)(=O)N2CCOCC2)ccc1N1CCCC1`, the binding (percent of control) was 104%. For `CCOC(=O)c1sc(NC(=O)c2sc(C)nc2C)nc1C`, the binding (percent of control) is 96.7%.

The record behind these values is PubChem BioAssay AID588358 (NMMLSC, 2011).
